Source: PubChem (several laboratories)
Sampled rows, rich in hits. Any-hit rate of the full collection: about 2.2%.
Myeloid diff 2 – myeloid differentiation induction; AID 624256; ER-HoxA9 myeloid progenitors, lysozyme-GFP differentiation, flow cytometry; hit rate 1% among 360,000; calls only at 10 µM;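 active means normalized GFP-positive differentiation at or above the plate's own cutoff, the solvent-only control mean plus 3 SD; inconclusive means no clear call, values can overlap the other calls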;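 further: cells exposed to compound for four days before flow analysis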
CRFR2-BP antag – antagonists of CRF-binding protein/CRF-R2 receptor complex | inhibition, % at 11.8 µM | HEK293 CRF-R2/CRF-BP, CRF-induced calcium fluorescence | hit rate 0.59% among 350,000 | AID 588475;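 active means inhibition of the ligand-induced calcium signal above about 50% at the single tested concentration, limit read from the data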
RTF Ca sens inh – cardiac RTF calcium desensitization | P19429+P45379 | IANBD-labeled cardiac RTF, Ca2+ fluorescence | inhibition, % at 7.15 µM | hit rate 0.12% among 340,000 | AID 493244;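 active means inhibition above the mean inhibition of all tested compounds plus 3 SD, cut at about 17% in these data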;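 further: assay run at fixed EC70 calcium of 1.6 mM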
cardiac RTF act – cardiac RTF calcium sensitization; activation, % at 7.2 µM; IANBD-labeled TnC RTF fluorescence at EC20 calcium; 0% EC20 calcium, 100% full calcium; P19429+P45379; AID 493008; hit rate 0.24% among 340,000;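 active means activation above the mean over all tested compounds plus 3 SD, cut at about 30% in these data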;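 further: rise in fluorescence read as greater calcium sensitivity of cardiac thin filaments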
CRFBP-R2 agonist – CRF-BP/CRF-R2 complex agonism. activation, % at 13.2 µM. HEK293 CRF-R2/CRF-BP, calcium dye fluorescence (FLIPR); percent of saturating CRF peptide response. hit rate 0.46% among 350,000. AID 588473;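 active means activation of at least 50%, plus an integration ratio under a set limit after plate pattern correction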;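 further: plate controls were neutral control wells without compound for no effect and CRF at EC100 for full effect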
* hit, by the source's call.

Results for CC(NC(=O)CNC(=O)[C@@H]1Cc2ccccc2CN1)c1ccccc1 (stereo partly drawn) ?
Myeloid diff 2: inactive; CRFR2-BP antag: 6; RTF Ca sens inh: -1; cardiac RTF act: -1; CRFBP-R2 agonist: -1

How did Cc1ccc(S(=O)(=O)N2CCOCC2)cc1C(=O)NCCc1ccc(Cl)cc1 do in these assays?
Myeloid diff 2: inactive; CRFR2-BP antag: 4; RTF Ca sens inh: 2; cardiac RTF act: -7; CRFBP-R2 agonist: -2

Results for CC(Sc1nnc(Cc2cccs2)n1C1CC1)C(=O)NC1CCS(=O)(=O)C1 (stereo not drawn) ?
Myeloid diff 2: inactive; CRFR2-BP antag: 63*; RTF Ca sens inh: -2; cardiac RTF act: 4; CRFBP-R2 agonist: 1

Results for O=C(CCN1CCCCC1)c1ccc2c(c1)OCO2 ?
Myeloid diff 2: inactive; CRFR2-BP antag: 51*; RTF Ca sens inh: 2; cardiac RTF act: 6; CRFBP-R2 agonist: -2

Results for O=C(COC(=O)C1CCN(S(=O)(=O)c2ccccc2)CC1)NC(=O)c1ccc(OC(F)F)cc1 ?
Myeloid diff 2: inactive; CRFR2-BP antag: 131*; RTF Ca sens inh: -7; cardiac RTF act: 3; CRFBP-R2 agonist: 0

Results for CCCn1c(SCC(=O)c2[nH]c(C)c(C(C)=O)c2C)n[nH]c1=O ?
Myeloid diff 2: inactive; CRFR2-BP antag: 10; RTF Ca sens inh: 5; cardiac RTF act: -2; CRFBP-R2 agonist: -2

How did COC(=O)N(C)C[C@H]1OCc2cnnn2CCCC(=O)N([C@@H](C)CO)C[C@H]1C do in these assays?
Myeloid diff 2: inactive; CRFR2-BP antag: -23; CRFBP-R2 agonist: -1

How did CCN1C(c2ccccc2)=C(c2ccccc2)S/C1=C/C=C1\SC(=S)N(C)C1=O do in these assays?
Myeloid diff 2: active; CRFR2-BP antag: -14; RTF Ca sens inh: -2; cardiac RTF act: -5; CRFBP-R2 agonist: 2

What do the screens show for `CCCCNc1c(C(=O)OCC)c(C)nc2c1cnn2CC`?
Myeloid diff 2: inactive; CRFR2-BP antag: -12; RTF Ca sens inh: 12; cardiac RTF act: 0; CRFBP-R2 agonist: -1

Results for CCN(CC)c1ccc2cc(-c3nnc(-c4ccncc4)o3)c(=O)oc2c1 ?
Myeloid diff 2: active; CRFR2-BP antag: -403; RTF Ca sens inh: -200; cardiac RTF act: 163*; CRFBP-R2 agonist: 337*

What do the screens show for `O=C(Oc1ccccc1)N1CCCCC1`?
Myeloid diff 2: inactive; CRFR2-BP antag: -12; CRFBP-R2 agonist: -2

How did COc1ccccc1N/C=C/c1onc(C)c1[N+](=O)[O-] do in these assays?
Myeloid diff 2: inactive; CRFR2-BP antag: -68; RTF Ca sens inh: -2; cardiac RTF act: 2; CRFBP-R2 agonist: 89*

Results for CS(=O)(=O)N1N=C(c2ccccc2)CC1c1ccc2c(c1)OCO2 (stereo not drawn) ?
Myeloid diff 2: active; CRFR2-BP antag: -2; RTF Ca sens inh: -8; cardiac RTF act: 10; CRFBP-R2 agonist: 2

How did COc1cccc(NC(=S)N(CCc2c(C)[nH]c3ccc(C)cc23)Cc2cccs2)c1 do in these assays?
Myeloid diff 2: inactive; CRFR2-BP antag: -13; RTF Ca sens inh: -4; cardiac RTF act: 0; CRFBP-R2 agonist: 3

How did COc1ccc(NS(=O)(=O)c2cc(NC(=O)c3ccccn3)ccc2OC)cc1Br do in these assays?
Myeloid diff 2: inactive; CRFR2-BP antag: 4; RTF Ca sens inh: -4; cardiac RTF act: 1; CRFBP-R2 agonist: 0

Results for CCN(CC)c1ccc2cc(C=O)c(=O)oc2c1 ?
Myeloid diff 2: inactive; CRFR2-BP antag: -230; RTF Ca sens inh: -425; cardiac RTF act: 425*; CRFBP-R2 agonist: 309

Results for OCC[C@H]1C[C@@H](O)[C@H](O)[C@@]2(CCc3ccccc3O2)O1 ?
Myeloid diff 2: inactive; CRFR2-BP antag: 1; RTF Ca sens inh: -6; cardiac RTF act: 9; CRFBP-R2 agonist: 1

Results for Cc1ccc(NC(=O)c2cc(S(=O)(=O)N3CCCCC3)ccc2N2CCOCC2)cc1S(=O)(=O)N(C)C ?
Myeloid diff 2: inactive; CRFR2-BP antag: -4; RTF Ca sens inh: -110; cardiac RTF act: 83*; CRFBP-R2 agonist: 2

How did CC1(C)Cc2ccccc2C2=NNC(=O)C2=N1 do in these assays?
Myeloid diff 2: active; CRFR2-BP antag: -4; RTF Ca sens inh: -6; cardiac RTF act: 1; CRFBP-R2 agonist: -1

Results for Cn1c2ccccc2c(=O)c2c(=O)n(C3CCCCC3)c(-c3cccs3)nc21 ?
Myeloid diff 2: inactive; CRFR2-BP antag: -18; RTF Ca sens inh: -6; cardiac RTF act: 7; CRFBP-R2 agonist: 116*
